Percent Effect data for 40 compounds are collected here from ChEMBL document CHEMBL3988442, “University of Dundee, Small-Polar-MMV Screening Library” (2021).

In the assay the target is T1, Aspartate--tRNA(Asp/Asn) ligase (Mycobacterium tuberculosis (strain ATCC 25618 / H37Rv)) (UniProt P9WFW3).
T1 sequence (whole entry): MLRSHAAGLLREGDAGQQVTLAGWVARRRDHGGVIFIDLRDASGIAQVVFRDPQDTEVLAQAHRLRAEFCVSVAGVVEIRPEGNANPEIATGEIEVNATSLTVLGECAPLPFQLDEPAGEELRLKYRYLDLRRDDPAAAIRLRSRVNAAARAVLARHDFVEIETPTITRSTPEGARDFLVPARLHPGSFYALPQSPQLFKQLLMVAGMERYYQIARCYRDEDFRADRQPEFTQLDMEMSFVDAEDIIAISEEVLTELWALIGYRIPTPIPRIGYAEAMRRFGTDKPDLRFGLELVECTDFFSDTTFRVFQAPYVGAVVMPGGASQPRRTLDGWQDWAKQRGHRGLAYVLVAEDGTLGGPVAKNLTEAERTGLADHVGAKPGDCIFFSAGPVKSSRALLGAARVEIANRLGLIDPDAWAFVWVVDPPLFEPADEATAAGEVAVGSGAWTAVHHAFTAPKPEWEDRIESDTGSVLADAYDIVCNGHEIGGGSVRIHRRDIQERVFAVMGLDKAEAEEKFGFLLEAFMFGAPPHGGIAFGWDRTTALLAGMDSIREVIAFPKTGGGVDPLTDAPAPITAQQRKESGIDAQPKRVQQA
Nature of the assay: Assay for Asp RNA synthetase-1 from Mycobacterium tuberculosis. In kind it is functional. Also noted: scale not given: in the data most compounds retested in dose-response had high values. The settings on record: 30 µM.
As for `Cc1nc(C)n(CC2CCCCN2CC(=O)Nc2ccncc2)n1` (stereo not given), the Percent Effect is -1.82%.
For the compound `Cc1nnc(N2CC[C@H]3C[C@@H](C(=O)NC4CCCC4)O[C@H]3C2)s1`, the Percent Effect stood at 0.29%.
`CC(C)n1[nH]c(=O)c2c1NC(=O)CC2c1cccnc1` (stereo not given): the Percent Effect is -1.05%.
Regarding `Cc1ncc(-c2ccnc(N3CCN(C)CC3)n2)c(-c2cccnc2)n1`, the Percent Effect amounted to 4.45%.
As to `CCOc1ccccc1C(=O)N1CCCC1c1ncc2c(n1)CCNC2` (stereo not given), the Percent Effect was -3.07%.
`CC(=O)Nc1nc(CN2CCOC(Cn3cc(C)cn3)C2)cs1` (stereo not given): the Percent Effect is -1.93%.
Take `O=C(O)c1cc(S(=O)(=O)N2CCOc3ccccc32)ccc1F`: the Percent Effect is -4.32%.
On to `O=C(c1cnc(COc2ccccc2)nc1O)N1CCOCC1`, for which the Percent Effect worked out at 1.28%.
Turning to `CSCc1cccc(S(=O)(=O)NCCCO)c1`, the Percent Effect turned out to be 13.1%.
With `CC(C)CCN1CN=C(NS(=O)(=O)c2ccc(F)cc2)NC1`, the Percent Effect was -1.13%.
In the case of `O=C(N1CCOCC1)[C@@]12CCO[C@@H]1CCN(CC1CCCCC1)C2`, the Percent Effect is -2.47%.
To `COCCN1CCC(NCc2ccc(C#N)cc2)C1` (stereo not given) belongs -2.03%.
Regarding `CN1CCN(c2ncc3c(=O)n(-c4cccc(F)c4)c(=O)[nH]c3n2)CC1`, the Percent Effect was 11.2%.
Take `O=C(NCCCN1CCOCC1)Nc1cnc2cc(Cl)ccc2c1O`: the Percent Effect was 1.35%.
Regarding `COc1cccc(CNC(CN2CCN(C)CC2)c2ccccc2)c1` (stereo not given), the Percent Effect was 3.94%.
The value for `Nc1nccc(N2CCCC(CO)(CCOc3ccccc3)C2)n1` (stereo not given) was 9.3%; that for `CCOC(=O)c1sc(NC(=O)CN(C)S(C)(=O)=O)c(C#N)c1C` was -4.94%; that for `Cc1ccccc1N1CC2(CCN(S(=O)(=O)C3CC3)C2)CC1=O` (stereo not given) was -1.07%.
On to `COc1ncccc1CNC(=O)NC1CCOc2ccccc21` (stereo not given), for which the Percent Effect is -1.92%.
Regarding `O=C(CCc1nc2cccnc2[nH]1)NCc1cccnc1`, the Percent Effect is -0.232%.
Take `Cn1cnc2c1C(COCC1CCOCC1)CN(C(=O)c1ccoc1)C2` (stereo not given): the Percent Effect came to 2.22%.
As to `O=C(Nc1nccs1)N1CCCC(N2CCNC2=O)C1` (stereo not given), the Percent Effect turned out to be 0.977%.
Take `CC(C)NC(=O)N1CCN(S(=O)(=O)C2CC2)CC2(CC(=O)N(C)C2)C1` (stereo not given): the Percent Effect is -1.56%.
For the compound `CCn1cc2c(n1)CN(Cc1ccoc1)CC2COCC1CC1` (stereo not given), the Percent Effect is -4.69%.
In the case of `Cc1cccc(-c2[nH]ncc2CNCC2CCN(CC(C)O)CC2)c1` (stereo not given), the Percent Effect worked out at 4.15%.
For the compound `Cc1nccc(-c2cccc(NCC(=O)N3CCCCCCC3)c2)n1`, the Percent Effect worked out at 1.07%.
For the compound `C=C(C)COCCNC(=O)C1CCCN1C(C)=O` (stereo not given), the Percent Effect was -3.43%.
The value for `Cc1nn(C)c(C)c1C1CCCN1C(=O)c1cc[nH]n1` (stereo not given) was -5.05%.
In the case of `COC(=O)CCNC(=O)c1ccoc1CN1c2ccccc2CC1C` (stereo not given), the Percent Effect stood at 0.0912%.
In the case of `CCS(=O)(=O)N1CCC[C@]2(C(=O)N(C)C)CN(c3ccccn3)C[C@@H]2C1`, the Percent Effect came to 0.903%.
To `Cc1ccc(NC2CCN(C(=O)Cc3cccc(F)c3)CC2)nn1` belongs 14.3%; to `CN(CCCOc1ccccc1)C(=O)CN1CCc2cncnc2C1`, 5.73%.
For the compound `Cc1nnc(CN2CCCC(c3cc(C(N)=O)[nH]n3)C2)o1` (stereo not given), the Percent Effect was -2.96%.
Turning to `Cc1cc(CN2CCCC2c2noc(C3CC3)n2)c2ccccc2n1` (stereo not given), the Percent Effect was found to be 2.68%.
For `Cc1cnn(CCNCc2csc(-c3ccc4c(c3)OCO4)n2)c1`, the Percent Effect was 1.41%.
Take `Cc1ccc(CN2CCC3(C2)C(=O)N(CC(C)C)c2ccccc23)s1` (stereo not given): the Percent Effect was -0.155%.
For `Cc1cccc(NC2CCN(C(=O)Nc3cccc4[nH]ccc34)CC2)n1`, the Percent Effect is -0.4%.
To `CCN(Cc1ccc2c(c1)OCO2)C(=O)NC(C)Cn1cccn1` (stereo not given) belongs -0.819%; to `CCOCC1CC2(CCN(C(=O)c3ccccn3)CC2)CO1` (stereo not given), 0.961%.
As for `Cc1cc(C)n(C2CN(CC(O)c3ccc4c(c3)OCO4)C2)n1` (stereo not given), the Percent Effect is -5.92%.
